ssDAF12 agonist = activators of S. stercoralis DAF-12 nuclear receptor; 1% of 370,000 active; activation, % at 6.8 µM; HEK293 ssDAF-12/GRIP1 lit1-tk-luc reporter, luminescence; % of 3 µM dafachronic acid response;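 active = activation above the mean over all tested compounds plus 3 SD, cut at about 0.9% in these data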;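 note: 0% = DMSO-only wells and 100% = 3 µM delta7-dafachronic acid wells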
AHR act = activates the human aryl hydrocarbon receptor | activation, % at 5 µM | P35869 | 2.5% of 320,000 active | AID 2796 | AHR-responsive luciferase reporter cells, luminescence; in the data active = activation above about 47%;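 note: 0% = vehicle wells and 100% = reference agonist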
hcDAF-12 act = H. contortus DAF-12 activation, primary screen. AID 652067. 1.4% of 370,000 active. activation, % at 6.8 µM. HEK293 hcDAF-12 lit1-tk-luc reporter, luminescence; 0% DMSO, 100% Δ7-dafachronic acid;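 active = activation above the mean of all tested compounds plus 3 SD, cut at about 5.5% in these data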;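 note: 100% = response to 3 µM Δ7-dafachronic acid high control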
DAX1 inh-1 = inhibitors of human orphan nuclear receptor DAX1 (NR0B1); P51843; HEK293 Gal4-DAX1 luciferase reporter, luminescence; inhibition, % at 6.75 µM; 0.99% of 340,000 active;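 active = inhibition above the mean over all tested compounds plus 3 SD, cut at about 4.2% in these data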;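 note: 0% = DAX1-transfected cells with DMSO and 100% = empty-vector control cells with DMSO; inhibition shows as a rise in luminescence from relieved DAX1 repression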
Target sequence (P51843 207-470 limits assumed): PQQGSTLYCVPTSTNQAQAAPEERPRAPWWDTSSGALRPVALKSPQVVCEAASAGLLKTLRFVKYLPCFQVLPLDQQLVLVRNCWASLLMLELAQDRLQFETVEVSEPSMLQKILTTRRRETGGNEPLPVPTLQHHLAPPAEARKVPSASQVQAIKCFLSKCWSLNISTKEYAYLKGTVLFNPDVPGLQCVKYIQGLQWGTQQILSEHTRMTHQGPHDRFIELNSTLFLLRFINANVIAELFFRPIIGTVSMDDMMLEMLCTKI
hgDAF-12 ag = agonists of H. glycines DAF-12 nuclear receptor. HEK293 GAL4-hgDAF12 UAS-luciferase reporter, agonist luminescence; normalized to butyrate control. 1.8% of 370,000 active. activation, % at 6.8 µM;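 active = activation above a cutoff set at the mean of all screened compounds plus 3 SD, cut at about 10% in these data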;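 note: 0% = DMSO wells and 100% = sodium butyrate wells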
DAX1 inh-2 = inhibitors of DAX1 repression of SF-1 activated StAR promoter; inhibition, % at 6.8 µM; AID 652010; HEK293T StAR-luciferase reporter, SF-1/DAX-1 repression relief; 1.1% of 370,000 active;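 active = inhibition above the mean over all tested compounds plus 3 SD, cut at about 3.6% in these data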;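 note: 0% = DAX-1 cells with DMSO and 100% = cells lacking DAX-1 with DMSO; higher inhibition means more luminescence from relief of DAX-1 repression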
The depositor's hits bear a star; . = no result shown. Only some compounds are listed: those with a hit (about 5.7% of all), similar ones and a draw of the others.

SMILES | ssDAF12 agonist | AHR act | hcDAF-12 act | DAX1 inh-1 | hgDAF-12 ag | DAX1 inh-2
CCOC(=O)Nc1nnc(-c2ccc(OC)cc2)s1 | -1.0 | 15.7 | 0.7 | 1.0 | 9.2 | 1.1
O=C(Nc1ccc(Cl)c(Cl)c1)Nc1ccccn1 | 0.5 | 23.3 | -0.2 | 3.6 | 6.9 | 0.4
CCn1c(=O)cc(OCC(=O)Nc2ccccc2C#N)c2ccccc21 | -0.2 | 72.5* | 0.6 | 2.4 | -0.4 | -0.8
C=CCN1C(=O)c2[nH]nc(-c3ccccc3)c2C1c1ccc(C)cc1 (configuration not stated) | -1.0 | . | -0.4 | . | -0.2 | 0.4
Cc1ccc(NC(=O)c2ccccc2F)c(NC(=O)c2ccccc2F)c1 | -0.3 | 72.9* | 5.0 | 7.6* | 2.7 | -0.3
O=C(Nc1ccccc1C(=O)Nc1ccc2c(c1)OCO2)c1ccco1 | -1.6 | 47.3* | -1.1 | -0.4 | 0.6 | -1.0
COc1ccc(-c2cc(C(=O)Nc3cccnc3)c3ccccc3n2)cc1OC | -0.4 | 66.8* | 2.5 | -1.3 | 0.2 | -0.7
O=C(C[C@H]1C/C=C\CCC(=O)OC[C@H]2CCCN2C1=O)NCCO | -0.9 | -0.2 | -2.3 | 1.5 | -1.2 | 0.2
Cc1nn2c(NCCCn3ccnc3)cc(C(C)C)nc2c1-c1ccccc1 | -1.0 | 47.6* | 0.0 | -0.5 | 0.7 | -0.3
O=C(O)c1ccc(CS(=O)(=O)c2cccc(C(F)(F)F)c2)o1 | -0.7 | -2.8 | -0.7 | 4.5* | -0.9 | 0.4
Cc1c(C(=O)N(Cc2ccco2)Cc2cccs2)oc2ccccc12 | 1.1* | 16.0 | -0.2 | 5.5* | 1.6 | 1.0
Cc1nc(SCC(=O)NC(=O)NCCC(C)C)c2c(-c3cccs3)csc2n1 | 2.1* | -0.2 | -2.2 | 0.1 | -2.4 | -0.1
O=C(c1ccc(F)cc1)N1CCN2C(=O)c3ccccc3C12c1ccc(Cl)cc1 (configuration not stated) | -0.8 | -0.1 | -1.6 | 4.2* | -3.6 | 0.2
Cc1ccnc(NC(=O)CNC(=O)Cc2cccc3ccccc23)c1 | 1.3* | 6.2 | 2.5 | 2.9 | 8.7 | 3.4
CS(=O)(=O)Nc1ccc(C(=O)Nc2ccccc2Cl)cc1 | -1.2 | -0.8 | -0.1 | . | 5.0 | -0.3
CCCn1cccc(C(=O)Nc2ccc(OC)cc2)c1=O | -0.9 | 75.4* | -0.2 | -0.7 | -1.4 | -0.3
C=CCc1c(C)nc(N2CCSCC2)[nH]c1=O | -1.3 | 0.0 | 0.3 | 4.3* | 1.0 | 0.1
C#CCOc1nc(Nc2cccc([N+](=O)[O-])c2)nc(OCC#C)n1 | -1.7 | 52.3* | -1.1 | -0.5 | -3.2 | -0.4
O=C(Oc1cccc2ccccc12)c1ccccc1 | -1.2 | . | 0.1 | 7.1* | 3.3 | 1.8
O=C(c1cccs1)N1CCCc2ccccc21 | -1.6 | 6.7 | 0.1 | -0.7 | -0.3 | 0.5
COc1ccc(N2C(=O)/C(=C/c3ccc([N+](=O)[O-])cc3)C=C2c2ccccc2)cc1 | 1.2* | 0.7 | -1.6 | 1.3 | 0.3 | 0.6
Cc1[nH]n(-c2ccccc2)c(=O)c1N=Nc1nccs1 | -0.3 | 86.4* | 3.1 | -1.9 | 0.6 | -0.1
Cc1ccc2nc(-c3ccc(NC(=S)NC(=O)CC(C)C)cc3)sc2c1 | -0.1 | 8.0 | 1.1 | 3.4 | 6.3 | 1.0
CC(C)Sc1ccc(C(=O)Nc2ccc(F)cc2F)cn1 | -1.1 | -11.1 | 0.6 | 1.6 | 11.8* | 1.2
COc1ccccc1C(=O)Nc1ccc2c(c1)C(=O)NC2=O | -1.0 | 57.6* | -1.8 | -1.1 | 2.3 | 0.1
SMILES | ssDAF12 agonist | AHR act | hcDAF-12 act | DAX1 inh-1 | hgDAF-12 ag | DAX1 inh-2
C=CCn1c(COc2cccc3ccc(C)nc23)nnc1SCC(=O)OC | 0.9* | 6.5 | 2.9 | -0.4 | 0.7 | 1.3
Cc1cc(C)nc(N/N=C/c2ccccc2)n1 | . | 4.4 | . | 0.1 | . | .
COc1cc(/C=C/c2ccc3cccc(O)c3n2)cc(OC)c1OC | -1.9 | -2.8 | -4.7 | -3.4 | -9.3 | -1.2
O=C1CC(NNc2ccccc2)C(=O)N1c1ccccc1 (configuration not stated) | -0.5 | 6.6 | 6.3* | 1.6 | 0.2 | 1.0
COc1ccc(Cc2nc3ccccc3[nH]c2=O)cc1 | -0.9 | 5.4 | -2.4 | -0.7 | 3.4 | -0.1
Cc1sc(NC(=O)Cc2ccc3c(c2)OCO3)nc1-c1ccc2c(c1)CCN2C(=O)c1cccc(F)c1 | -1.2 | 73.0* | -3.9 | -0.6 | 0.0 | -1.6
Cc1nn(Cc2ccccc2Cl)c2sc(C(=O)NCCCn3ccnc3)cc12 | -1.6 | 49.5* | -3.3 | -2.0 | -3.5 | -1.2
COc1ccc(-c2cnc3c(c2)CCC3(C#N)C#N)cc1 | -1.4 | 1.0 | -1.5 | 7.3* | -3.5 | -0.2
Nc1c2c(nc3ccc(Br)cc13)N(Cc1ccccc1)CC2 | -1.3 | 49.7* | -0.1 | 1.2 | 1.9 | -0.9
CC(OC(=O)CCN=C1NS(=O)(=O)c2ccccc21)C(=O)Nc1ccc(S(N)(=O)=O)cc1 (configuration not stated) | -0.5 | 1.4 | -0.1 | 0.3 | 0.1 | -0.6
CCOc1ccccc1NC(=O)c1nc[nH]c1C(=O)Nc1ccccc1OCC | . | 23.6 | . | -0.3 | . | .
CC(=O)Nc1ccc(NC(=O)Cn2cnc(S(=O)(=O)N3CCOCC3)c2)cc1 | -1.5 | 0.1 | -1.7 | -0.4 | 0.8 | -0.4
CN(C)CCNc1nc2sc3c(c2c(=O)n1CCc1ccccc1)CCCCC3 | -0.6 | 5.2 | -0.7 | 7.0* | 1.6 | 1.3
COCCNC(=O)C1CCCN(C(=O)c2nc(C)oc2C)CC1 (configuration not stated) | 0.1 | . | 1.8 | . | 1.6 | -0.1
COc1ccc(NC(=O)c2cc3ccc4c5ccccc5[nH]c4c3cc2O)cc1 | -1.4 | 3.6 | -2.2 | -0.1 | -1.4 | -0.2
Cc1ccc(S(=O)(=O)Nc2nc3ccccc3s2)cc1 | -0.5 | 8.4 | 2.5 | -0.1 | 2.5 | -0.2
NC(=O)c1ncn2c(=O)n(CCCl)nnc12 | -1.7 | . | -2.5 | . | -1.2 | -1.2
Cc1c(C(=O)N(Cc2cccc(Br)c2)C2CCS(=O)(=O)C2)oc2ccc(F)cc12 (configuration not stated) | -1.6 | 4.5 | 0.3 | 1.2 | -1.7 | -0.6
O=C(C(=O)N1CCN(C(=O)C2CCCC2)CC1)c1cccc(C(F)(F)F)c1 | -0.6 | . | -0.1 | . | 1.4 | 0.0
